This is a sample that favours compounds with a hit; in the whole collection about 17% have one here.
ATXN viability: viability counter-screen for ATXN expression inhibitors | AID 651635 | Potency, µM (top dose mostly 56.7 µM), actives largely listed as cytotoxic | S2 cells (HEK-293 line with an ATXN2-luciferase reporter) viability, CellTiter-Fluor protease fluorescence, 24 h | 0.49% of 400,000 active; note: nearly all actives have a fitted effect of over 40% in size
ATXN2 expr inh: inhibitors of ATXN2 expression; HEK-293 ATXN2-luciferase reporter, luminescence, 24 h; Potency, µM (doses to about 57 µM), actives largely listed as inhibitors; 0.72% of 360,000 active; AID 1745845; note: nearly all actives have a fitted effect of over 55% in size
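qHTS (up to 57 uM final) was run with 24 h compound exposure of reporter cells at 37 °C. Each well was multiplexed: SteadyGlo luminescence measured ATXN2-luciferase expression after a fluorogenic Gly-Phe-AFC viability readout (25 uM final).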
DT40 TDP1 CPT: DT40-hTDP1 cell growth loss with CPT. chicken DT40 Tdp1-/-;hTDP1 cells + 20 nM CPT, ATP luminescence, 48 h. Potency, µM (doses to about 46.2 µM), usual class: inhibitors. 12% of 420,000 active; note: nearly all actives have a fitted effect of over 55% in size
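Cell growth measured by CellTiter-Glo luminescence after a minimum 48 h, 37 C compound exposure with 20 nM CPT in Tdp1-knockout DT40 cells stably expressing hTDP1, seeded 400/well; qHTS titration format.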
HepG2 viability: HepG2 cytotoxicity, counter-screen for TGF-b inhibitors; 0.76% of 410,000 active; AID 588856; Potency, µM (top dose mostly 46.1 µM), most hits filed as cytotoxic; HepG2 CAGA-GFP viability, ATP luminescence, 18 h
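HepG2 CAGA-GFP cells (1000/well, DMEM with 1% FBS) received compound, then TGF-beta at 500 pg/mL final, and were incubated 18 hours at 37 degrees C. Viability was read by CellTiter-Glo luminescence. Media-only wells were set as complete cell-killing and DMSO as no toxicity.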
TGFb SMAD3 inh: inhibitors of TGF-b signaling. HepG2 CAGA-GFP TGF-b/SMAD3 reporter, GFP fluorescence, 18 h; TGF-beta stimulated, 500 pg/mL final. Potency, µM (series often up to 46.1 µM), hits mostly inhibitors. 1.2% of 410,000 active. AID 588855; note: nearly all actives have a fitted effect of over 65% in size
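Inhibition was scored as loss of TGF-beta-induced (500 pg/mL final, 18 hours, 37 degrees C) GFP in HEPG2 cells carrying a CAGA-GFP reporter, in DMEM with 1% FBS. Well GFP was summed per cell; Activity was normalised to unstimulated and stimulated DMSO wells, then concentration-response fitting.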
TDP1 cell noCPT: qHTS for Inhibitors of human tyrosyl-DNA phosphodiesterase 1 (TDP1): qHTS in cells in absence of CPT; DT40 Tdp1-/- hTDP1 cells, no CPT, ATP luminescence, 48 h; Potency, µM (titrated, usually from 46.2 µM), actives largely listed as inhibitors; 15% of 420,000 active; note: nearly all actives have a fitted effect of over 55% in size
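Readout: luminescence from CellTiter-Glo after 30 min in the dark at RT. Cells: DT40 Tdp1-/- with stable hTDP1, 400/well. Exposure: compounds alone, ≥48 hr, 37 °C.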
Hits are given with their value; [ ] = remark or other dose. Calls come from the whole dose curve; as a rule, active = well fitted curve in the direction sought with a large enough effect; inconclusive = small, poorly fitted or top-dose-only effect, or another doubt; inactive = no such curve, though single readings can be large; an effect the other way counts as inactive or inconclusive.

`COC(=O)C1=C(C)NC2=C(C(=O)c3ccccc32)C1c1cccc(OC)c1` (stereo not given) gave ATXN viability inactive, DT40 TDP1 CPT inactive, HepG2 viability inactive, TGFb SMAD3 inh inactive and TDP1 cell noCPT inactive.
`O=C1NC(=O)/C(=C\c2ccccc2OCc2ccccc2)S1` gave ATXN viability inactive, ATXN2 expr inh inactive, DT40 TDP1 CPT inactive, HepG2 viability inactive, TGFb SMAD3 inh inactive and TDP1 cell noCPT inactive.
For Cc1ccc(C)c(N2CCN(C(=O)CCc3c(C)nn(-c4ccc(N5CCCC5)nn4)c3C)CC2)c1 the results were DT40 TDP1 CPT inconclusive, HepG2 viability inactive, TGFb SMAD3 inh 13µM and TDP1 cell noCPT inconclusive.
Screening Cc1ccc2nc(C3CCCCC3)c(Cc3ccccc3)n2c1 returned ATXN viability 12.6µM, ATXN2 expr inh inconclusive, DT40 TDP1 CPT 14.6µM, HepG2 viability inactive, TGFb SMAD3 inh inconclusive and TDP1 cell noCPT 16.4µM.
`CC1CCCC(NC(=O)CSc2cccc[n+]2[O-])C1C` (stereo not given) gave ATXN viability inactive, ATXN2 expr inh inactive, DT40 TDP1 CPT inactive, HepG2 viability inactive, TGFb SMAD3 inh inactive and TDP1 cell noCPT inactive.
Screening CCN(CC)S(=O)(=O)c1ccc2c(c1)nc(CCC(=O)Nc1ccccc1Cc1ccccc1)n2CC returned ATXN viability inactive, ATXN2 expr inh inactive, DT40 TDP1 CPT 21µM, HepG2 viability inactive, TGFb SMAD3 inh inconclusive and TDP1 cell noCPT 23µM.
Screening COc1ccccc1C(=O)Nc1ccc(NC(=O)c2ccco2)cn1 returned ATXN viability inactive, ATXN2 expr inh inactive, DT40 TDP1 CPT inconclusive, HepG2 viability inactive, TGFb SMAD3 inh inactive and TDP1 cell noCPT 21µM.
`O=C(c1ccc2c(c1)OCO2)C1CCCN(Cc2cccn2-c2cccnc2)C1` (stereo not given) gave ATXN viability inactive, ATXN2 expr inh inactive, DT40 TDP1 CPT 23.1µM, HepG2 viability inactive, TGFb SMAD3 inh inactive and TDP1 cell noCPT 14.6µM.
`O=C(c1cnn(-c2nccc(-c3ccccc3F)n2)c1C1CC1)N1CCCCC1c1cccnc1` (stereo not given) gave ATXN viability inactive, DT40 TDP1 CPT inactive[9.04 µM] and TDP1 cell noCPT 21µM.
Screening Nc1nonc1-n1nnc(C(=O)N/N=C/c2ccc(OCc3ccccc3)cc2)c1CNc1ccccc1 returned ATXN viability inactive, ATXN2 expr inh inactive, DT40 TDP1 CPT inactive, HepG2 viability inactive, TGFb SMAD3 inh inactive and TDP1 cell noCPT inactive.
For Cc1cc(S(=O)(=O)N2CCN(Cc3noc(CCC(=O)N4CCCCC4)n3)CC2)ccc1F the results were ATXN viability inactive, ATXN2 expr inh inactive, DT40 TDP1 CPT 16.4µM, HepG2 viability inactive, TGFb SMAD3 inh inactive and TDP1 cell noCPT inconclusive.
Screening CCCCc1nc(NCCNC(=O)c2ccco2)c(C#N)c2c1CSC(C)(C)C2 returned ATXN viability inactive, ATXN2 expr inh inactive, DT40 TDP1 CPT 29.1µM, HepG2 viability inactive, TGFb SMAD3 inh inactive and TDP1 cell noCPT 23.1µM.
`O=C(C1CCCCC1)N(Cc1cccnc1)c1nc2c(F)cccc2s1` gave DT40 TDP1 CPT 21µM, HepG2 viability inactive, TGFb SMAD3 inh inconclusive and TDP1 cell noCPT 21µM.
Screening COc1ccc(-c2nnc(SCC(=O)NNC(=O)Cc3ccccc3)n2C)cc1OC returned ATXN viability inactive, ATXN2 expr inh inactive, DT40 TDP1 CPT inconclusive, HepG2 viability inactive, TGFb SMAD3 inh inactive and TDP1 cell noCPT 23µM.
For C/C(=N\NC(=O)c1cc2ccccc2cc1O)c1ccc2c(c1)OCO2 the results were ATXN viability inactive, ATXN2 expr inh inactive, DT40 TDP1 CPT inactive, HepG2 viability inactive, TGFb SMAD3 inh inconclusive and TDP1 cell noCPT inactive.
Screening COc1ccc(Br)cc1CN1CCN(Cc2c[nH]c3ccccc23)CC1 returned ATXN viability inactive, ATXN2 expr inh inconclusive, DT40 TDP1 CPT 4.6µM, HepG2 viability inactive, TGFb SMAD3 inh inconclusive and TDP1 cell noCPT 7.3µM.
`Cc1ccc(S(=O)(=O)NC(C)CCc2ccccc2)cc1C(N)=O` (stereo not given) gave ATXN viability inactive, DT40 TDP1 CPT inconclusive, HepG2 viability inactive, TGFb SMAD3 inh inactive and TDP1 cell noCPT 18.4µM.
For O=C(CN1CCN(Cc2ccccc2)CC1)Nc1cccc(Cl)c1 the results were ATXN viability inactive, ATXN2 expr inh inactive, DT40 TDP1 CPT inactive, HepG2 viability inactive, TGFb SMAD3 inh inactive and TDP1 cell noCPT inconclusive.
COc1ccc(CNC(=O)COC(=O)[C@H](Cc2c[nH]c3ccccc23)NC(=O)c2cccs2)cc1 was read as ATXN viability inactive, ATXN2 expr inh inactive, DT40 TDP1 CPT inconclusive, HepG2 viability inactive, TGFb SMAD3 inh inactive and TDP1 cell noCPT inconclusive.
CSc1ncccc1C(=O)OCC(=O)NCc1ccccc1 was read as ATXN viability inconclusive, ATXN2 expr inh inactive, DT40 TDP1 CPT inactive, HepG2 viability inactive, TGFb SMAD3 inh inactive and TDP1 cell noCPT inactive.
`CCn1c(-c2ccccc2F)nc2cc(NC(C)=O)cc(C(=O)N(C)Cc3c(C)nc4ccccn34)c21` gave ATXN viability inactive, DT40 TDP1 CPT inactive and TDP1 cell noCPT inconclusive.
`CC1(Cc2ccccc2OC(F)(F)F)C(=O)Nc2ccc(OC(F)(F)F)cc21` (stereo not given) gave ATXN viability inconclusive, ATXN2 expr inh inconclusive, DT40 TDP1 CPT 21µM, HepG2 viability inactive, TGFb SMAD3 inh inconclusive and TDP1 cell noCPT 21µM.
CCOc1ccc(Cc2c(Cl)nc(SC)nc2N(C)C)cc1 was read as ATXN viability inactive, ATXN2 expr inh inactive, DT40 TDP1 CPT 18.4µM, HepG2 viability inactive, TGFb SMAD3 inh inconclusive and TDP1 cell noCPT 16.4µM.
For Cc1nn(-c2ccccc2)c2nc(C3CC3)cc(C(=O)Nc3ccc(F)cc3)c12 the results were ATXN viability inactive, ATXN2 expr inh inactive, DT40 TDP1 CPT 16µM, HepG2 viability inactive, TGFb SMAD3 inh inactive and TDP1 cell noCPT 21µM.
Screening Nc1ccc(/C=C/c2cccc3cccnc23)cc1 returned DT40 TDP1 CPT inconclusive, HepG2 viability inactive, TGFb SMAD3 inh inactive and TDP1 cell noCPT inconclusive.
`O=C(c1ccccc1)n1nc(-c2ccccc2)nc1NCc1ccco1` gave ATXN viability inactive, ATXN2 expr inh inactive, DT40 TDP1 CPT inactive, HepG2 viability inactive, TGFb SMAD3 inh inactive and TDP1 cell noCPT inactive.

Bioassay records deposited in PubChem BioAssay by National Center for Advancing Translational Sciences (NCATS).
